# Assay results from PubChem BioAssay.
# Activity calls are given as the source filed them.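 How the source made its calls, unless noted: active means fluorescence slope higher than the sample average by over 3 SD (cut at about -0.22 in these data, passing the limit was not always enough); inactive means the rest.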
# What was measured:
# [1] = inhibitors of TNFa-induced NFkB p65 translocation, primary screen, imaging, HUVEC, MLSMR starter and 10KST1 sets (AID 438;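 active means inhibition above 20% together with a positive visual image hit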;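 further: compound added about 3h40 before a 20 min TNFalpha stimulation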;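 on inhibition: signal is the nuclear over cytoplasmic p65 intensity ratio per well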); conditions: HUVEC TNFa-induced p65 nuclear translocation; cell count: measured here: nuclei count (cytotoxicity indicator), at 2.08 µM; inhibition: at 2 µM, stronger effect = higher value, 0% TNFa-plus-vehicle, 100% no-TNFa wells
# [2] = reduction of polyQ htt aggregates in cells – imaging, exon1htt(103Q)mCFP cells, high-content imaging, primary screen (AID 483;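 active means visual image review flags a hit and inhibition of aggregation exceeds 20%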;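 further: compound exposure lasted 3 days before fixation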;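 on nuclei count: percent of the per-plate median nuclei count of sample wells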); conditions: exon1htt(103Q)mCFP cell line, aggregate imaging, at 2 µM; inhibition of aggregation: stronger effect = higher value; nuclei count: measured here: cell count, toxicity
# [3] = endothelial E-selectin expression blockers – imaging, HUVEC, immunofluorescence, MLSMR starter and 10KST1 sets, primary screen (AID 487;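 active means visually confirmed hit in the image check and inhibition above 20%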;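 on inhibition: signal is fraction of cell area covered by stained E-selectin grains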;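 on nuclei count: 100% = median nuclei count of all wells on the same plate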); conditions: HUVEC TNFalpha-induced E-selectin immunofluorescence imaging, at 2 µM; inhibition: stronger effect = higher value; nuclei count: measured here: cell number, toxicity
# [4] = molecular target: Voltage-gated potassium channel subunit beta-2 (Rattus norvegicus) (UniProt P62483); test: inhibitors of rat Kvbeta2 reductase activity – biochemical, NADPH fluorescence, primary screen (AID 622); conditions: recombinant KvBeta, 4-cyanobenzaldehyde reduction, at 10 µM, stronger effect = higher value;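 further: slope of raw intensity against log time taken from 70 to 1610 s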
# [5] = molecular target: Voltage-gated potassium channel subunit beta-2 (Rattus norvegicus) (UniProt P62483); test: enhancers of rat Kvbeta2 NADPH turnover – biochemical, NADPH fluorescence, primary screen (AID 623;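 active means NADPH fluorescence slope more negative than the mean of all samples by about 3 SD, 99.7% confidence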;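 further: fluorescence intensity change per second fitted from 20 to 320 s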); conditions: Recombinant KvBeta, NADPH fluorescence decrease slope, 10 min; at 10 µM; stronger effect = lower value
# [6] = molecular target: Alpha-2C adrenergic receptor (Homo sapiens) (UniProt P18825); test: compounds altering alpha2C-coupled GIRK flux – cell-based, HEK293 alpha2C/GIRK1/2, thallium flux, primary screen (AID 624;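 active means fluorescence slope after compound addition differing from the mean of all screened samples at 99.7% confidence, in either direction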;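 further: slope of fluorescence ratio to pre-addition baseline per second over 15 to 24 s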); conditions: thallium flux BTC fluorescence, at 10 µM, actives lie on both sides
# [7] = blockers of RIG-like receptor reporter activation – cell-based, Sendai virus stimulus, luciferase, 10K MLSCN set, TLR/RLR signaling modifier project, primary screen (AID 602276;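 active means inhibition at or above 50% at 10 µM; inactive means inhibition below 50%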;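 further: firefly luciferase from ISG56 promoter only with Renilla not read in this screen; 0% = Sendai virus plus DMSO and 100% = medium plus DMSO without virus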); conditions: HEK293 RL24 IRF3 luciferase reporter, at 10 µM, stronger effect = higher value
# [8] = TLR3 IRF3 reporter activation blockers – cell-based, poly I:C stimulus, luciferase, 10K MLSCN set, primary screen (AID 602277;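 active means inhibition of the reporter signal at or above 50%; inactive means inhibition below 50%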); conditions: HEK293-TLR3 RL24 IRF3 luciferase reporter, at 10 µM, stronger effect = higher value
# Alpha-2C adrenergic receptor (Homo sapiens), sequence (P18825 whole entry, looked up): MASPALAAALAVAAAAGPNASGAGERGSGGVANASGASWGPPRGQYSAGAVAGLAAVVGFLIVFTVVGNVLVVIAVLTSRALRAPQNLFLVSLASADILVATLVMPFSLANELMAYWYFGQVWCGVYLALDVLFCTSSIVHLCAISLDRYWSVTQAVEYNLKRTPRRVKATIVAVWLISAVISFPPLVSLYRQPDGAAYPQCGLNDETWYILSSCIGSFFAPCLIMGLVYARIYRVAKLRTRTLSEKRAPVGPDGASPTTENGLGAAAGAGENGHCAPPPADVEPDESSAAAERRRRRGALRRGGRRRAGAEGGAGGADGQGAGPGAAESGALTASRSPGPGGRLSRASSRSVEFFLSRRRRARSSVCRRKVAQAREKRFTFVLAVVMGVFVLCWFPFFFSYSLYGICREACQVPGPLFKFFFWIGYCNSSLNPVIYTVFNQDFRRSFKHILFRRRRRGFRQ
# Voltage-gated potassium channel subunit beta-2 (Rattus norvegicus), sequence (P62483 whole entry, looked up): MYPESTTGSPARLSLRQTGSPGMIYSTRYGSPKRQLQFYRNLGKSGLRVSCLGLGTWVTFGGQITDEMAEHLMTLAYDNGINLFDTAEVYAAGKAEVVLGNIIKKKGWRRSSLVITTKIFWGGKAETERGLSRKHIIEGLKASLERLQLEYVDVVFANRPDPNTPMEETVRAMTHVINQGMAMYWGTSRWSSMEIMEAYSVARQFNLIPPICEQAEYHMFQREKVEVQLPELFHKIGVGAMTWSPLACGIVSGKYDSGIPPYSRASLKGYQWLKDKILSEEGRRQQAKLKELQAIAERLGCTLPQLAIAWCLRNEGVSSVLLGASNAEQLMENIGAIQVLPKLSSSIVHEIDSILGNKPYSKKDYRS
Structure (SMILES),cell count [1],inhibition [1],inhibition of aggregation [2],nuclei count [2] [%],inhibition [3],nuclei count [3] [%],fluorescence slope [4],NADPH fluorescence slope [5],slope [6],inhibition [7],inhibition [8]
COc1cccc(-n2nc(C(=O)Nc3ccc4c(c3)OCO4)c3ccccc3c2=O)c1,741,1.6% (inactive),-5.9% (inactive),98.3,-27% (inactive),118,-0.601 (inactive),-3.9e-05 (inactive),0.0101 (inactive),3.08% (inactive),-20.2% (inactive)
COc1c(S(=O)(=O)n2nc(C)cc2C)ccc(Cl)c1Cl,536,11.4% (inactive),-8.9% (inactive),120,-25.3% (inactive),68.4,-0.434 (inactive),-7.2e-05 (inactive),0.0052 (inactive),-8.21% (inactive),15.5% (inactive)
Cc1c(NC(=O)c2ccc(Br)o2)c(=O)n(-c2ccccc2)n1C,366,-5.9% (inactive),-13.4% (inactive),114,-74% (inactive),129,-0.436 (inactive),-2.6e-05 (inactive),0.00344 (inactive),9.74% (inactive),34.3% (inactive)
COC(=O)c1ccc2c(c1)C(=O)N(C1CCCCC1)C2=O,338,2.1% (inactive),-2.4% (inactive),107,-9.6% (inactive),96.9,-0.443 (inactive),-3.4e-05 (inactive),0.00524 (inactive),14.7% (inactive),13.8% (inactive)
CC(NCc1ccco1)C(=O)N1CCc2ccccc2C1 (stereo not drawn),705,-49% (inactive),6.5% (inactive),105,27% (inactive),108,-0.48 (inactive),-0.000253 (inactive),0.00559 (inactive),-8.88% (inactive),1.37% (inactive)
O=C(COC(=O)c1ccccc1Oc1ccccc1)NC1CCS(=O)(=O)C1 (stereo not drawn),33,74.9% (active),0% (inactive),95.2,-124% (inactive),116,-0.521 (inactive),-1.6e-05 (inactive),0.00666 (inactive),8.04% (inactive),-20% (inactive)
Cc1nc(NC(=O)c2csc3ccccc23)sc1C,386,-2.7% (inactive),-3.7% (inactive),103,-38.1% (inactive),117,-0.504 (inactive),-5.5e-05 (inactive),0.00508 (inactive),-31.4% (inactive),-86.4% (inactive)
CN(Cc1ccco1)C(=O)Cn1c(=O)oc2cc(S(=O)(=O)NCc3ccccc3)ccc21,924,2.8% (inactive),20.1% (inactive),104,-17.8% (inactive),96.6,-0.55 (inactive),2.5e-05 (inactive),0.00749 (inactive),13.5% (inactive),10.8% (inactive)
COCCn1nnnc1C(c1cc2cc(OC)ccc2[nH]c1=O)N1CCC(Cc2ccccc2)CC1 (stereo not drawn),247,-3.5% (inactive),-2.5% (inactive),88.5,-39.9% (inactive),117,-0.359 (inactive),1.6e-05 (inactive),0.00322 (inactive),14.4% (inactive),30.6% (inactive)
COC(=O)CSC1=NS(=O)(=O)c2ccccc21,340,1.2% (inactive),19.6% (inactive),91.3,45.9% (inactive),113,-0.5 (inactive),-3.6e-05 (inactive),0.00571 (inactive),20.5% (inactive),21.4% (inactive)
COc1cc(C2c3c(n[nH]c3C)C(=O)N2c2ccc(Br)cc2)ccc1O (stereo not drawn),677,-3.9% (inactive),1.5% (inactive),100,3.2% (inactive),106,-0.408 (inactive),-1.5e-06 (inactive),0.00373 (inactive),8.55% (inactive),24.2% (inactive)
CCOc1ccc(NC(=O)CSc2nnc(COc3c(C)cccc3C)o2)cc1,577,7.3% (inactive),-15% (inactive),116,-13.1% (inactive),115,-0.567 (inactive),-1.4e-05 (inactive),0.00747 (inactive),6.58% (inactive),30.3% (inactive)
CCOC(=O)CN1C(=O)C2(OCCCO2)c2ccccc21,595,-18.5% (inactive),3.3% (inactive),115,-39.6% (inactive),96.5,-0.454 (inactive),-0.000151 (inactive),0.00617 (inactive),1.67% (inactive),18.4% (inactive)
CCCN1C2CCCC1CC(NC(=O)c1ccccc1F)C2 (stereo not drawn),461,6% (inactive),-1.6% (inactive),115,14.8% (inactive),101,-0.515 (inactive),-4.7e-05 (inactive),0.00485 (inactive),10.6% (inactive),17.7% (inactive)
COc1cccc(-c2nc(CS(=O)CC(=O)NCCCOC(C)C)c(C)o2)c1 (stereo not drawn),193,-13% (inactive),5.9% (inactive),119,-27.1% (inactive),95.8,-0.486 (inactive),-9.9e-06 (inactive),0.00479 (inactive),11.4% (inactive),7.08% (inactive)
COc1ccc(-c2noc(CCN3C(=O)c4ccccc4C3=O)n2)cc1OC,555,7.6% (inactive),-3.7% (inactive),108,28.6% (inactive),104,-0.497 (inactive),-2.8e-05 (inactive),0.00665 (inactive),-0.74% (inactive),26.4% (inactive)
O=C(NCCc1ccccn1)c1ccc(COc2ccccc2)o1,450,-26.3% (inactive),8.3% (inactive),93.3,-39.9% (inactive),156,-0.449 (inactive),-4.6e-05 (inactive),0.00624 (inactive),3.41% (inactive),-2.41% (inactive)
COc1ccc(N2CCN(Cc3nc(-c4ccc(Cl)cc4Cl)no3)CC2)cc1,596,-0.7% (inactive),4.9% (inactive),106,-48.8% (inactive),122,-0.421 (inactive),-7.7e-05 (inactive),0.00526 (inactive),18.6% (inactive),22.1% (inactive)
CCC1(c2ccc(F)cc2)NC(=O)N(CC(=O)c2ccc[nH]2)C1=O (stereo not drawn),556,-20.6% (inactive),6.8% (inactive),99.9,-36.7% (inactive),114,-0.419 (inactive),-4.1e-05 (inactive),0.00348 (inactive),4.26% (inactive),27% (inactive)
Cc1nnc(SCc2ccccc2F)n1NCc1cccs1,767,-3.9% (inactive),-8.1% (inactive),106,-71% (inactive),113,-0.47 (inactive),-4.7e-05 (inactive),0.00631 (inactive),-2.84% (inactive),-9.57% (inactive)
O=C(c1ccco1)N(Cc1cc2ccccc2[nH]c1=O)C1CCCCC1,312,4.8% (inactive),-13.6% (inactive),114,-42.1% (inactive),115,-0.617 (inactive),2e-05 (inactive),0.00525 (inactive),-3.39% (inactive),6.38% (inactive)
Cc1cccc(C2CC(c3ccccc3)Nc3nc(N)nn32)c1 (stereo not drawn),626,-3.4% (inactive),7.7% (inactive),114,-47.9% (inactive),120,-0.517 (inactive),-5.7e-06 (inactive),0.00697 (inactive),9.21% (inactive),18.7% (inactive)
Cc1ccc(N2C(=O)c3oc4ccccc4c(=O)c3C2c2cccc(O)c2)nc1 (stereo not drawn),752,6.1% (inactive),-1.9% (inactive),64.5,-6.3% (inactive),66.8,-0.589 (inactive),-3.8e-06 (inactive),0.00643 (inactive),11% (inactive),14.6% (inactive)
CCN(CC)S(=O)(=O)c1ccc(NC(=O)CN(c2cccc(F)c2)S(C)(=O)=O)cc1,426,1.1% (inactive),-25.1% (inactive),107,-25.3% (inactive),98.6,-0.449 (inactive),2.5e-05 (inactive),0.00334 (inactive),8.61% (inactive),18.3% (inactive)
CC(=O)N1CCN(c2ccc(N=Cc3c(O)n(Cc4ccccc4)c(=O)[nH]c3=O)cc2)CC1,344,6.8% (inactive),-13.5% (inactive),102,-9.7% (inactive),105,-0.525 (inactive),1.9e-05 (inactive),0.00469 (inactive),14.1% (inactive),22.9% (inactive)
Cc1ccc(N2CC(C)Cn3c2nc2c3c(=O)n(CC(=O)OCc3ccccc3)c(=O)n2C)cc1C (stereo not drawn),242,-3.2% (inactive),21.6% (inactive),77.7,-43% (inactive),109,-0.473 (inactive),-2.8e-05 (inactive),0.00778 (inactive),28.5% (inactive),16.6% (inactive)
COCCn1c(-c2ccco2)nc2nc3ccccc3nc21,237,1.6% (inactive),23.4% (inactive),69.1,-4.2% (inactive),98.9,-0.255 (inactive),-2.3e-05 (inactive),0.00377 (inactive),-0.433% (inactive),-3.38% (inactive)
CC1CC(C)CN(c2ncnc3c2cnn3-c2ccc(Cl)cc2)C1 (stereo not drawn),584,3.4% (inactive),12.1% (inactive),79.5,-52.4% (inactive),112,-0.504 (inactive),-2e-05 (inactive),0.00874 (inactive),37.3% (inactive),11.5% (inactive)
